Test results from ChEMBL document CHEMBL4513216, “Probing the Open Global Health Chemical Diversity Library for Multistage-Active Starting Points for Next-Generation Antimalarials” (ACS Infect Dis, 2020).
Hit rate of the full screen: of about 65,000 compounds, about 2,100 (3.2%) showed an effect of 50% or more. The median lay at about -52%. The entries come from a sample that favours strong results as a whole.

tested on: Plasmodium falciparum; assay: Screen against P. falciparum Asexual Blood Stage (ABS), at 5uM; assay type: functional, Dd2; conditions: tested at 5 uM

Row | Structure (SMILES) | INHIBITION [%]
1 | Cc1cccn2cc(CN3CCCC(c4ccn[nH]4)C3)nc12 (stereo unspecified) | -34
2 | CC(C)Cc1ncc2c(n1)CN(c1nc3ccccc3cc1CO)C2 | -50
3 | CC(C)Oc1cccc(CN2CCC(c3n[nH]c4ncccc34)CC2)c1 | -51.3
4 | Cc1ccnc(NCCCN2CCc3ccccc32)n1 | 19.8
5 | COCCNc1ccc(CC2CCCNC2)cn1 (stereo unspecified) | -56.2
6 | COc1cc(N2C[C@@H]3COC[C@]3(COCc3ccncc3)C2)ncn1 | -1.95
7 | CCOCC(=O)NCC(Cc1cccc(F)c1)N1CCCCC1=O (stereo unspecified) | -88
8 | CCC(=O)N1CCC2(CC1)C(c1cccnc1)CC(=O)N2CCOC (stereo unspecified) | -104
9 | COCCN1CCOCC12CCN(C(=O)c1c[nH]c3ccccc13)CC2 | -122
10 | Cc1cnn(CC2CCCN2C(=O)Cc2ccc3c(c2)CCO3)c1 (stereo unspecified) | -48.8
11 | CN(C)c1nc2c(c(N3CCc4ccccc4C3)n1)CCNC2 | 31.4
12 | CN1CCN(C2COC3(CCN(Cc4ccsc4)CC3)C2)CC1 (stereo unspecified) | -10.7
13 | CC(=O)N(Cc1ncc(C(C)C)o1)C1CCN(CC2CCC2)C1 (stereo unspecified) | -113
14 | CN1CCC2(CC1)CC(NC(=O)c1csnn1)c1ccccc1O2 (stereo unspecified) | -8.75
15 | Cc1ccc(-n2ncc3c2CCCC3N)cc1C (stereo unspecified) | 7.06
16 | CCN(CC)c1ccc2ccc(C(=O)N3CCCCO3)cn12 | 44.7
17 | COc1ccc2[nH]cc(CCNC(=O)C3CCCN(C(C)=O)C3)c2c1 (stereo unspecified) | -30
18 | COc1ccc(NC2(C(=O)N3CCCn4cncc4C3)CCCC2)cc1 | 45
19 | CC(C)c1nc(N2CCC(N3CCCCCC3)CC2)c2cnn(C)c2n1 | 51.9
20 | CCCc1nc(C[S+]([O-])Cc2cn3cccc(C)c3n2)no1 (stereo unspecified) | -22
21 | Cc1cc(-c2cnc(N3CCC(O)CC3)nc2C(C)C)on1 | 13.7
22 | Cc1cc2c(cc1C)C(NC1CC1)CCCO2 (stereo unspecified) | -3.02

Row | Structure (SMILES) | INHIBITION [%]
23 | CC(C)(CN1CCC(Cc2ccc(C(=O)O)cc2)C1)N1CCOCC1 (stereo unspecified) | -29.2
24 | COCCN1CCC2(CC1)COc1ccccc1S(=O)(=O)N(C)C2 | -7.6
25 | Clc1ccc(C2(NCc3noc(C4CC4)n3)CCOCC2)cc1 | 3.57
26 | CCCc1cncnc1N1CCC(NCc2ccc(O)cc2)CC1 | 50.2
27 | COc1c(CNC2CCCc3ccccc32)c(C(C)C)nn1C (stereo unspecified) | 64.8
28 | Cc1nn(C)c(C)c1-c1cc(-c2cc(CC(=O)O)cs2)nc(N)c1C#N | -66.5
29 | CC(=O)N1CCC(c2n[nH]cc2-c2ccnc(N)c2)C1 (stereo unspecified) | -13.8
30 | COc1cccc(-c2ncc(CN3C[C@H]4CC[C@@H](C3)N(C)C4=O)s2)c1 | -211
31 | Cc1cc(C)cc(N2CCN(C(=O)CCN3C[C@H]4CC[C@@H]3C4)CC2=O)c1 | 62.1
32 | CC(C)c1noc(CN2CCC(c3nc4cc(Cl)ccc4o3)CC2)n1 | -72.4
33 | O=C(c1ccco1)N1CCCC2(CCN(c3nncs3)C2)C1 (stereo unspecified) | -157
34 | O=C1NCCCC12CCN(Cc1ccc(-c3ccccc3)s1)C2 (stereo unspecified) | -138
35 | Cc1ccc2nc(C3CCCN3Cc3scnc3C)[nH]c2c1 (stereo unspecified) | -84.1
36 | CCOc1c(F)cccc1C(=O)N(c1cccnc1)C(C)C | -2.56
37 | CCOCC1CCN(C(=O)Nc2ccc3c(c2)CCCN3C)C1 (stereo unspecified) | 58.9
38 | c1coc(COCc2ncn3c2CN(Cc2cccs2)CCC3)c1 | -87
39 | Cn1ncc2c(NCCC34CCCN3CCC4)nc(C3CCCC3)nc21 | 63.3
40 | CCn1cc2c(n1)CN(Cc1ccc(C)o1)CC2COCC1CC1 (stereo unspecified) | -68.6
41 | Cc1ccc(CN2Cc3nnn(C)c3C(COCC3CC3)C2)s1 (stereo unspecified) | -90.4
42 | O=S1(=O)CCC(NCCn2cncc2-c2ccc3c(c2)CCCO3)C1 (stereo unspecified) | -91.4
43 | Cc1cc(CN2C[C@@H](C)[C@@]3(CCN(CC(=O)N(C)C)C3=O)C2)oc1C | -100
44 | O=S(=O)(N1CCCC1)N1C[C@@H](c2cccc(F)c2)[C@@H]2NCCCCC[C@H]21 | 25.3

Row | Structure (SMILES) | INHIBITION [%]
45 | CCC(CNC(=O)c1ccc(Br)o1)N1CCc2ccccc2C1 (stereo unspecified) | 16.3
46 | CN(C)Cc1noc2c1CN(Cc1ccc[nH]1)CC2 | -77.5
47 | COCCN1CCO[C@H]2CN(C(=O)c3cccs3)C[C@H]21 | -92.4
48 | COCCN1CC[C@@H]2OC[C@H](C(=O)N(C)Cc3ccccn3)C[C@@H]2C1 | 11.1
49 | Cc1ccc(-c2nnc(CN3CCCC(Cn4cncn4)C3)o2)cc1 (stereo unspecified) | -182
50 | COc1ccc(COCC(O)CNC(=O)c2ccncc2)cc1 (stereo unspecified) | -119
51 | CC(C)N1CCCC(Cc2cncc(Br)c2)CC1 (stereo unspecified) | -20.1
52 | Cc1nc(CCNC(=O)c2cc(C(C)C)nn2C)sc1C | -66
53 | Cc1cccc(-c2nccnc2C2CCCN(C)C2)c1 (stereo unspecified) | -10.8
54 | Cc1nc(CN2CC[C@H](OCC3CC3)[C@@H]2Cc2cccnc2)cs1 | 60.4
55 | O=C(NCc1ccco1)[C@@H]1CC[C@@H]2[C@@H](CCN2Cc2ccc(F)cc2)O1 | 67.2
56 | Cc1ccc(Oc2c(F)cccc2OC[C@@H](N)CC(C)C)cc1 | 65.9
57 | c1cnc(N2CCC3(CCN(CC4CCOCC4)CC3)C2)nc1 | -30.1
58 | COCCN1CCC(CNCc2c[nH]nc2C(C)(C)C)CC1 | -130
59 | Cc1cccc(CN2C[C@@H]3CCCO[C@@H]3[C@H](Nc3ccccn3)C2)n1 | 55.6
60 | CCCc1ccc(S(=O)(=O)Nc2ccc(=O)n(C)c2)cc1 | -53.7
61 | CC(C)CCN1C2(CCN(Cc3nccs3)C2)c2ccccc2S1(=O)=O (stereo unspecified) | -17.8
62 | CN1CCC(Oc2ccc(-n3ccnc3-c3ccncc3)cc2)CC1 | -17
63 | CCc1nc(C2CCCN2CCCS(=O)(=O)c2ccccc2)no1 (stereo unspecified) | 48.7
64 | COCCN(C/C=C/c1ccccc1)Cc1nccs1 | -7.08
65 | O=C(NC[C@H]1OC[C@@H](NC2CCC2)[C@@H]1O)Nc1ccccc1 | -141
66 | Cc1ccsc1CN(c1nc(CCN)nc2ccccc12)C1CC1 | 51.4

Row | Structure (SMILES) | INHIBITION [%]
67 | Cc1cccc(C(C(=O)NC(C)(C)CN2CCOCC2)N(C)C)c1 (stereo unspecified) | 32
68 | CN(C)C(CNS(=O)(=O)c1ccc(F)cc1F)c1cccn1C (stereo unspecified) | 31.8
69 | Nc1nnnn1NCc1ccccc1C(F)(F)F | -13.1
70 | Cc1noc(Cl)c1CCC(=O)N1CCN(c2ccccc2)CC1 | 53
71 | CNC(=O)COc1ccccc1CNC1CCc2ncnn2C1 (stereo unspecified) | -40.5
72 | CC(C)NC(=O)C1(Cc2ccccc2-c2cncnc2)CCCNC1 (stereo unspecified) | -14.3
73 | Cc1cc(C(=O)N2CCCC(N3CCCCCC3)C2)nn1C(C)(C)C (stereo unspecified) | 55.5
74 | Cn1c(CN2CC[C@](C)(O)C(C)(C)C2)cc2ccccc21 | -28.6
75 | Cc1csc(CCCNc2ccc(S(N)(=O)=O)cc2C#N)n1 | -9.07
76 | O=C1CNc2ncnc(Nc3cnn(Cc4ccc(F)cc4)c3)c2N1 | -134
77 | CCc1c(C)nc2cc(C3CCN(Cc4ccc(F)cc4)C3)nn2c1O (stereo unspecified) | 14.3
78 | COCC1CC2(CCN(Cc3ccco3)CC2)CN1C(C)C (stereo unspecified) | 64.6
79 | CNC(=O)N1CCC2(CC1)c1ncc(-c3cccc(F)c3)n1CCN2C | -74
80 | Cc1ccc(CNC(=O)NC2CCCc3c2cnn3CCO)cn1 (stereo unspecified) | -91.3
81 | COc1cc(C)ccc1S(=O)(=O)N[C@H]1CN(C(C)=O)C[C@@H]1C1CC1 | -120
82 | c1ncn(Cc2nnc(C3CCN(CC4CC4)CC3)n2C2CC2)n1 | -88.1
83 | O=C(NCCNC(=O)c1ccc(Br)cc1)c1ccc(O)cc1 | 30.3
84 | Cc1noc(-c2ccnc(Oc3ccccc3CN3CCCCC3)c2)n1 | -36.8
85 | Cc1ccc(NC2CCN(C(=O)c3ccc(Cl)o3)CC2)nn1 | -6.11
86 | CCN(CCO)C[C@@H]1CN(C(=O)c2ccc(C)s2)C[C@@H]1CO | -69.5
87 | O=C(c1cscn1)N1CCO[C@H]2[C@@H](Oc3ccccn3)CC[C@@H]21 | -20.9
88 | CN(C)S(=O)(=O)N1CC[C@]2(O)CCN(CCCc3cccnc3)C[C@@H]2C1 | -62.2

Row | Structure (SMILES) | INHIBITION [%]
89 | CCOc1ccc(CNC(C)c2cccc(S(=O)(=O)NC)c2)cc1 (stereo unspecified) | 47.6
90 | Cc1nn(C)c(N2CCOCC2)c1CNCc1cscn1 | 56.6
91 | Cc1cc(NC(=O)CN2CCCC2Cn2nc(C)nc2C)n(C)n1 (stereo unspecified) | -142
92 | Cc1cccc(C2(C(=O)NCC3CN(C)CCO3)CC2)c1 (stereo unspecified) | 0.579
93 | c1ccc2c(c1)ccn2CCCNC1CCOC2(CCOCC2)C1 (stereo unspecified) | 61.8
94 | CCc1nc(C2CCCN2CCS(=O)(=O)c2ccccc2)no1 (stereo unspecified) | 60
95 | CCc1nnc(Nc2cccc(C3CCN(C)CC3)n2)s1 | 6.83
96 | COc1c(CNC2CCc3c(Cl)cccc32)c(C)nn1C (stereo unspecified) | 62.6
97 | CN(C)CC1(O)CCN(S(=O)(=O)c2ccc(F)cc2)C1 (stereo unspecified) | 36.6
98 | CCn1nc(C)c(CN2CCC(c3ccn[nH]3)C2)c1C (stereo unspecified) | -30.2
99 | CC(C)Cc1cc(CN2C[C@@H]3CC[C@H]2CN(Cc2cscn2)C3)n[nH]1 | 66.6
100 | COCCO[C@@H]1CCN(Cc2csc(C)n2)[C@H]1Cc1ccccc1 | 65.8
101 | CCOc1ncnc2c1CCN(C(=O)NCc1cccnc1)CC2 | -58.1
102 | Cc1cccc(C(=O)Nc2cccc3c2CCCC3)n1 | -253
103 | CS(=O)(=O)c1ccc(CN2C[C@@H]3CC[C@H]2CN(c2ncccn2)C3)cc1 | -136
104 | CN(Cc1ccco1)C1CCC12CCN(C(=O)c1ccnnc1)CC2 (stereo unspecified) | 53.3
105 | OC1(CNCCN2CCc3ccccc32)CNCCOC1 (stereo unspecified) | -0.439
106 | CN1CCN(C[C@H]2CC[C@@H](Cc3ccc(CN4CCCC4)cc3)O2)CC1 | 36.4
